# Reference: PubChem BioAssay (EPA / NIEHS)
# Active and inactive are the calls of the source. Rule for the calls: active = hit-call score of the fitted dose curve at least 0.9, where 1 is the maximum; inactive = score below 0.9.
# Experiment: CCTE_Padilla_ZF_Score.Swim_bladder: CCTE's 144 Hour Post-fertilization zebrafish Assay Score for Swim Bladder Malformation, Padilla Lab (AID 2284408)
# Protocol: CCTE_Padilla_ZF_Phenotype_Score is a whole embryo, multiplexed assay using zebrafish ova exposed for 144 hours post fertilization on a 96-well plate.CCTE_Padilla_ZF_Score.Swim_bladder is one of one assay component(s) measured or calculated from the CCTE_Padilla_ZF_Phenotype_Score assay. It is designed to make measurements of zebrafish development as detected with brightfield microscopy of developing zebrafish embryos.Data from the assay component CCTE_Padilla_ZF_Score.Swim_bladder was analyzed into 1 assay endpoints. This assay endpoint, CCTE_Padilla_ZF_Score.Swim_bladder, was analyzed in the positive analysis fitting direction relative to DMSO as the negative control and baseline of activity. Using a type of viability reporter, gain-of-signal activity can be used to understand changes in developmentals as they relate to the whole embryo. To generalize the intended target to other relatable targets, this assay endpoint is annotated to the zebrafish development intended target family, where the subfamily is swim bladder morphogenesis.
# Zebrafish husbandry: Wild type adult zebrafish (Danio rerio; undefined outbred stock obtained from Aquatic Research Organisms, Hampton, NH, 03842) were housed in an AAALAC-approved animal facility at 28C with a 14:10 h light: dark cycle (lights on at 08:30 h). Adult fish (2-3 females per male; density = 15-20 adults per tank) were kept in one of several 9-liter (L) flow-through colony tanks (Aquaneering Inc., San Diego, CA). All adults in a colony tank were placed in a 2 L (static) breeding tank (Aquatic Habitats, Apopka, FL) one hour prior to light onset. Typically, adults from two to three colony tanks were mated on the same day. Two hours after light onset the adults were returned to the colony tank. All embryos were gathered from each breeder tank, pooled, and placed in a 28C water bath for 2 h, followed by two washes with 0.06% bleach (v/v) in 10% Hanks' Balanced Salt Solution (13.7 mM NaCl 0.54 mM KCl, 25 uM Na2HPO4, 130 uM CaCl2 100 um MgSO4 and 420 um NaHCO3,), hereafter referred to as Hanks' solution, for 5 min in order to remove any residual bacteria or fungi. Immediately following washing, the embryos were examined, and healthy embryos were separated from dead or unfertilized eggs and moved into fresh Hanks'. Chemical exposures: Zebrafish embryos were exposed in 96-well plates. Between 6- and 8-hours post fertilization (hpf), healthy embryos (with chorions) were transferred, one embryo per well, into 96 well (0.5 mL) microtiter plates (Cell Culture-Treated, Flat-Bottom Microplate 96 well [Corning Costar, Kennebunk, ME; Cat 09-761-145]) filled with 200 uL of Hanks' solution. A random number generator was used to assign the order in which the rows of embryos were plated in 96 well plates each week. After plating, the embryos were dosed with 0.8 uL of the chemical dosing solution then immediately sealed with AlumaSeal II (Excel Scientific Inc, Victorville, CA) to prevent volatilization of the chemicals, and then placed in a leakproof secondary container. These containers were placed in an incubator maintained on a 14:10 h light: dark cycle at 26C for rearing. On 5 dpf, live larvae were gently moved out of the plate with test chemicals and into a new 96 well mesh plate (Millipore Corp., Bedford, MA) with just the Hanks' solution. Once within the mesh well plate, the animals were rinsed with 400 uL of fresh Hanks' three times, and then the plates were covered with a non-adhesive material (Microseal A, BioRad, Hercules, CA), plate lid added, and then plate sides wrapped in Parafilm (PM992, Bermis Company, Neenah, WI), and returned to the incubator. […]
SMILES,AC50,outcome
FC(F)(F)C(F)(F)C(F)(F)C(F)(F)C(F)(F)CCI,30.4 µM (active),–
OCC(F)(F)C(F)(F)C(F)(F)F,–,inactive
O=C(O)C(F)(F)C(F)(F)C(F)(F)C(F)(F)C(F)(F)C(F)(F)C(F)(F)C(F)(F)C(F)(F)C(F)(F)C(F)(F)C(F)(F)C(F)(F)F,–,inactive
O=C(O)C(F)(F)C(F)(F)OC(F)(F)F,–,inactive
CCO[Si](CCC(F)(F)C(F)(F)C(F)(F)C(F)(F)C(F)(F)C(F)(F)F)(OCC)OCC,–,inactive
C=C(C)C(=O)OCC(F)(F)C(F)(F)C(F)(F)C(F)(F)C(F)(F)C(F)(F)C(F)(F)F,–,inactive
FC(F)(Br)C(F)(F)C(F)(F)C(F)(F)C(F)(F)C(F)(F)Br,–,inactive
FC(F)(F)C(F)(F)C(F)(F)C(F)(F)C(F)(F)C(F)(F)C(F)(F)I,63.8 µM (active),–
FC(F)(F)C(F)(F)C(F)(F)C(F)(F)C(F)(F)C(F)(F)C(F)(F)C(F)(F)CCS,–,inactive
C=CC(=O)OCC(F)(F)C(F)(F)C(F)(F)C(F)(F)C(F)(F)C(F)(F)C(F)(F)F,–,inactive
C=CC(F)(F)C(F)(F)C(F)(F)C(F)(F)C(F)(F)C(F)(F)C(F)(F)C(F)(F)F,–,inactive
O=C(O)C(F)(F)C(F)(F)C(F)(F)C(F)(F)F,–,inactive
OCC(F)(F)C(F)(F)C(F)(F)C(F)(F)C(F)(F)C(F)(F)F,–,inactive
O=S(=O)(OCC(F)F)C(F)(F)F,–,inactive
FC(F)(F)C(F)(F)C(F)(F)C(F)(F)C(F)(F)C(F)(F)CCS,–,inactive
O=C(O)C(F)(F)C(F)(F)C(F)(F)F,–,inactive
FC(F)(F)C(F)(F)C(F)(F)C(F)(F)C(F)(F)C(F)(F)CC1CO1 (stereo not given),–,inactive
O=C(O)C(F)(F)C(F)(F)C(F)(F)C(F)(F)C(F)(F)C(F)(F)C(F)(F)C(F)(F)C(F)(F)C(F)F,–,inactive
FC(F)(F)C(F)(F)C(F)(F)CI,–,inactive
Cc1ccc(S(=O)(=O)OCC(F)(F)C(F)(F)C(F)(F)C(F)(F)C(F)(F)C(F)F)cc1,9.81 µM (active),–

SMILES,AC50,outcome
CCCCCCCCC(F)(F)C(F)(F)C(F)(F)C(F)(F)C(F)(F)C(F)(F)F,–,inactive
FC(F)(F)C(F)(F)CNCC(F)(F)C(F)(F)F,0.00275 µM (active),–
FC(F)(F)C(F)(F)C(F)(F)C(F)(F)CCI,–,inactive
OCCCC(F)(F)C(F)(F)C(F)(F)F,–,inactive
O=P(O)(O)OCCC(F)(F)C(F)(F)C(F)(F)C(F)(F)C(F)(F)C(F)(F)F,–,inactive
OCC(F)(F)C(F)(F)C(F)(F)C(F)F,–,inactive
O=C(O)C(F)(OC(F)(F)C(F)(OC(F)(F)C(F)(OC(F)(F)C(F)(F)C(F)(F)F)C(F)(F)F)C(F)(F)F)C(F)(F)F (stereo not given),–,inactive
O=C(O)C(F)(OC(F)(F)C(F)(OC(F)(F)C(F)(F)C(F)(F)F)C(F)(F)F)C(F)(F)F (stereo not given),–,inactive
FC(F)(F)C(F)(F)C(F)(F)C(F)(F)C(F)(F)C(F)(F)C(F)(F)C(F)(F)F,–,inactive
O=C(CC(=O)C(F)(F)C(F)(F)F)C(F)(F)F,–,inactive
O=C(O)C(F)(F)C(F)(F)C(F)(F)C(F)(F)C(F)(F)C(F)(F)C(F)(F)C(F)(F)C(F)(F)C(F)(F)C(F)(F)C(F)(F)F,–,inactive
O=C(O)C(F)(F)C(F)(F)C(F)(F)C(F)(F)C(F)(F)C(F)(F)C(F)(F)C(F)(F)Cl,9.95 µM (active),–
OCCCC(F)(F)C(F)(F)C(F)(F)C(F)(F)C(F)(F)C(F)(F)C(F)(F)F,88.1 µM (active),–
O=S(=O)(OCCOC(F)(F)F)C(F)(F)F,–,inactive
O=C(O)C(F)(F)C(F)(F)F,–,inactive
O=C(O)C(F)(F)C(F)(F)C(F)F,–,inactive
FC(F)(I)C(F)(F)C(F)(F)C(F)(F)I,27.5 µM (active),–
CC(C)(C)C(=O)CC(=O)C(F)(F)C(F)(F)C(F)(F)F,27 µM (active),–
O=C(O)C=C(C(F)(F)F)C(F)(F)F,–,inactive
O=C(Cl)C(F)(F)C(F)(F)C(F)(F)C(F)(F)C(F)(F)C(F)(F)C(F)(F)C(F)(F)F,–,inactive
